Assay outcomes (PubChem BioAssay)
Most compounds without a hit are left out; they make up all but 2.3% or so of the library.
TMEM16A act: TMEM16A chloride channel activators or potentiators, primary screen, cell-based, HTS; Anoctamin-1 (Mus musculus), Q8BHY3; B-score at 10 µM; HEK293 TMEM16A/YFP-H148Q/I152L, iodide quench fluorescence; active compounds read low; actives 0.3% (n = 340,000);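 active = fluorescence-ratio B-score plate-corrected deviation score at least 3 library SD below zero, with starting fluorescence score within 5 deviations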;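 note: channel opened by trigger with iodide after compound preincubation; score built on the fluorescence ratio of max minus min over baseline; more negative score means more quench and so TMEM16A activation or potentiation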
Target sequence (Q8BHY3 whole entry, looked up): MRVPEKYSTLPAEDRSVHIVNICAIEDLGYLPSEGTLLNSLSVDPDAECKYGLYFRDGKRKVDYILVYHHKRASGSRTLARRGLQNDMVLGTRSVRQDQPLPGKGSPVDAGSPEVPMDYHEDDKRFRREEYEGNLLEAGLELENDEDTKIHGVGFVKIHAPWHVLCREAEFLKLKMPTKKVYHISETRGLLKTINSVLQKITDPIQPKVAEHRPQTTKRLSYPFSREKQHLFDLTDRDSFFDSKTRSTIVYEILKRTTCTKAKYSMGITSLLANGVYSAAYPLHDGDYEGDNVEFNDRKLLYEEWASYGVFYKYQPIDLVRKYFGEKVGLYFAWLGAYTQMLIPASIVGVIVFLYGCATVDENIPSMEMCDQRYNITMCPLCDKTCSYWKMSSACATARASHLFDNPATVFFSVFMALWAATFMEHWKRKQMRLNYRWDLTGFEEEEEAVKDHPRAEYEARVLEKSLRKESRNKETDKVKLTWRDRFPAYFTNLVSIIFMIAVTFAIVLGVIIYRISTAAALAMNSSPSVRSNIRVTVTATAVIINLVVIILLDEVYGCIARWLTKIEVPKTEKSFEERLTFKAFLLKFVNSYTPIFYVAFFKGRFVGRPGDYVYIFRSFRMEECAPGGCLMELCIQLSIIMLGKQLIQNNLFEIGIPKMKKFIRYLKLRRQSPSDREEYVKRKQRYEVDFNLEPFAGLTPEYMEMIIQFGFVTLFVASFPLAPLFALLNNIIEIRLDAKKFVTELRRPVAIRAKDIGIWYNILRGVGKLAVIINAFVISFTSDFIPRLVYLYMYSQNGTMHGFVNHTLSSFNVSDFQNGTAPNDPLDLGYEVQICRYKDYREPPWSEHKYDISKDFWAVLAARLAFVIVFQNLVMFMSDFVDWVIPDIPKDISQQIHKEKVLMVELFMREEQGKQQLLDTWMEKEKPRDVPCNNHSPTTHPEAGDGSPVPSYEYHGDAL
CHT PAM: CHT positive allosteric modulators, primary screen, cell-based, membrane potential dye, choline EC20 | B-score at 10 µM | CHT-expressing cells; active compounds read high; LV-AA mutant CHT in HEK293 cells | actives 0.49% (n = 310,000) | AID 488977, 2010;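 active = initial fluorescence not abnormally high and integrated response B-score, plate-corrected, over 3 SD above library mean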
CHT inh: inhibitors of human choline transporter CHT; High affinity choline transporter 1 (Homo sapiens), Q9GZV3; CHT-expressing cells, membrane potential dye, choline response; active compounds read low; B-score at 10 µM; actives 0.86% (n = 310,000);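 active = B-score over 3 SD under the library average, and starting fluorescence ratio not unusually high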;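 note: choline stimulus applied at its EC90 after an EC20 pre-addition; B-score computed on integrated fluorescence ratio after choline addition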
TMEM16A inh: TMEM16A chloride channel inhibitors, primary screen, cell-based, HTS; Anoctamin-1 (Mus musculus), Q8BHY3; HEK293 TMEM16A/YFP iodide influx fluorescence, ionomycin; normalized B-score (activity score, 25-100; higher = stronger inhibition) at 10 µM; actives 1.2% (n = 310,000); AID 588511, 2011;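 active = ratio plate-corrected score three or more library SD toward inhibition, starting fluorescence score within five deviations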;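 note: score derived from kinetic fluorescence span divided by baseline fluorescence per well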
Of the large screens only hits and unclear results are named; the others gave an inactive call.

COc1ccc(-c2nn(-c3ccccc3)cc2/C=N/NC(=O)c2ccc(Br)o2)cc1	TMEM16A inh 100
Cc1ccc(OCCn2cc(C#N)c3ccccc32)cc1	TMEM16A inh 100
Cc1ccccc1CN1CCC(n2nccc2NC(=O)c2ccc3c(c2)OCO3)CC1	none
Cc1nn(-c2ccccc2)nc1CNC(=O)c1ncoc1-c1ccccc1	TMEM16A act -5.6
O=C(c1ccccc1)c1nc2ccccc2n(CCCn2c(=O)c(C(=O)c3ccccc3)nc3ccccc32)c1=O	none
Nc1ccccc1-c1nc2ccccc2[nH]1	none
CN1C(=O)/C(=C\c2cc(N=Nc3ccccc3)ccc2O)SC1=S	TMEM16A inh 100
C[C@H](NC(=O)C1(c2ccccc2)CCN(C(=O)[C@H]2CSCN2C(=O)OC(C)(C)C)CC1)C(=O)O	TMEM16A act -5.1
CC1(C)CC[C@]2(C(=O)n3ccnc3)CC[C@]3(C)[C@H](C(=O)C=C4[C@@]5(C)C=C(C#N)C(=O)C(C)(C)[C@@H]5CC[C@]43C)[C@@H]2C1	TMEM16A act -15 (no result: CHT PAM, CHT inh, TMEM16A inh)
COC1C(C)=C(C)C(=O)N1Cc1ccc(F)cc1 (centres undefined)	none
O=C(/C=C/c1ccccc1Cl)OCC(=O)c1ccc[nH]1	none (no result: CHT PAM, CHT inh, TMEM16A inh)
Cc1nnc(SCC(=O)N2CCN(S(=O)(=O)c3ccc(Cl)cc3)CC2)n(N)c1=O	TMEM16A act -16.6
Cc1oc(-c2ccc(Cl)cc2)nc1CS(=O)CC(=O)NCc1ccccc1 (centres undefined)	none
NS(=O)(=O)c1ccc(Oc2ccc(S(N)(=O)=O)cc2)cc1	TMEM16A act -4.9
O=C(Nc1nnc(SCc2ccccc2Cl)s1)C1COc2ccccc2O1 (centres undefined)	TMEM16A inh 25
[O-][n+]1c2c(c3c4non(O)c4ccc31)CCCC2	TMEM16A inh 100
O=C(Cc1ccc(F)cc1)c1ccc(O)cc1O	none
COCCN1C(=O)/C(=C/c2ccc(OCc3ccc(C(=O)O)cc3)c(OC)c2)SC1=Nc1ccccc1	TMEM16A inh 100
Cc1ccccc1NC(=O)Cc1nc(COC(=O)c2ccccn2)cs1	none
CCOC(=O)C(CSCC(=O)c1ccc(Br)cc1)NC(=O)OC(C)(C)C (centres undefined)	TMEM16A inh 100 (no result: TMEM16A act)
CCCCc1nc2cc(C(=O)N3CCN(c4cnccn4)CC3)ccc2o1	CHT inh -9.7
CCCN1C=CC(=CC=C(C#N)C#N)C=C1	TMEM16A act -6.5
CS(=O)(=O)N1CCc2cc(-c3csc(NC(=O)Cc4ccccc4)n3)ccc21	TMEM16A inh 25
COc1cc(Cl)c(C)cc1NC(=O)CSc1cc(Cl)ccc1Cl	TMEM16A inh 100
CCCCCN(C(=O)CCC(=O)OCC(=O)N1CCC(C)CC1)c1c(N)n(CCCC)c(=O)[nH]c1=O	none
COc1ccc(CC(=O)OCC(=O)N2CCc3ccccc32)cc1OC	TMEM16A act -25 (no result: CHT PAM, CHT inh, TMEM16A inh)
COc1ccc(NC(=O)C2CC(c3c(F)cccc3Cl)=NO2)cc1 (centres undefined)	none
COC(=O)Cn1c(CN2CCC(Cc3ccccc3)CC2)nc2c1c(=O)n(C)c(=O)n2C	TMEM16A inh 25
O=C1NC2(CCCCC2)C(=O)N1Cc1ccc([N+](=O)[O-])cc1	none
COc1ccc(/C=N/Nc2ccc(C(=O)O)cc2)c(OC)c1OC	none
CCNc1ccc(Br)cc(C(=O)/C=C/c2ccc(Cl)cc2Cl)c1=O	none
COc1ccc(CC(=O)OC(C)C(=O)Nc2ccc(Cl)cn2)cc1 (centres undefined)	none (no result: CHT PAM, CHT inh, TMEM16A inh)
CC(Oc1ccccc1)C(=O)N/N=C/c1ccccn1 (centres undefined)	none
NC(=Nc1ccccc1)Nc1ccccc1	TMEM16A act -14
CC1CCc2sc(C(=O)NCCCn3ccnc3)cc2C1 (centres undefined)	none
COc1cc2nc(CN3CCN(S(=O)(=O)c4ccc(Cl)cc4)CC3)[nH]c(=O)c2cc1OC	TMEM16A act -39
COCCCNC(=O)CCNS(=O)(=O)c1ccc(C)cc1	TMEM16A inh 25
CCC(C(=O)Nc1cccc(C(F)(F)F)c1)c1ccccc1 (centres undefined)	TMEM16A act -6.6
COc1cccc(C(=O)Nc2ccc(NC(C)=O)cc2)c1	none
CC1(C)[C@@H](O)CC[C@]2(C)C3C(O)C=C4[C@H]5C[C@@](C)(C(=O)O)CC[C@]5(C)CC[C@]4(C)[C@]3(C)CC[C@@H]12 (some centres undefined)	TMEM16A inh 100 (no result: TMEM16A act)
COc1cccc(NC(=O)c2cc3cccc(OC)c3o/c2=N\O)c1	CHT inh -5.3 (no result: TMEM16A act)
Clc1ccc(CSc2ncccn2)cc1	none
CC(C)n1nccc1NC(=O)COC(=O)c1ccc(NC(N)=O)cc1	none (no result: CHT PAM, CHT inh, TMEM16A inh)
